# Measurements published in PubChem BioAssay (NCI).
# About 79,000 compounds went through this panel and 15% of them were active in at least one assay; those are over-represented in the sample as a whole. Unmarked numbers belong to inactive results. Active and inactive are the calls of the source. Rule as the data show it: active = growth inhibition above about 70%; inactive = the rest.
# Assay: NCI Yeast Anticancer Drug Screen. Data for the bub3 strain (AID 167)
# Conditions: S. cerevisiae bub3 mutant strain, at 50.0 µM, hits give high values
# Procedure, shortened: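 Screening used yeast with an engineered genetic alteration affecting cell cycle control. Compound-exposed cultures were compared with vehicle cultures, and reduced growth was taken as inhibition.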
row,SMILES,growth inhibition [%]
1,CCOC(=O)c1ccc(NC(=S)NC(=O)c2cccc([N+](=O)[O-])c2)cc1,15.1
2,CCN(CC)S(=O)(=O)Nc1c(C)n(C)n(-c2ccccc2)c1=O,-2
3,Cc1cc(S(=O)(=O)Nc2n[nH]c(Nc3ccccc3)n2)c(S)cc1Cl,12.9
4,N#CC(C#N)=NNc1ccc2cn[nH]c2c1,-39.5
5,COC(=O)C1CCC(/C(C#N)=C2/CCC(C(=O)OC)[N-]2)=N1.COC(=O)C1CCC(/C(C#N)=C2/CCC(C(=O)OC)[N-]2)=N1.[Cu+2] (centres undefined),-24.5
6,CCOC(=O)CN1C(=O)C(=O)N(c2ccc(OC)c3ccccc23)C1=O,-1.3
7,CCOC(=O)COC(=O)C1C(C(N)=O)N(CC(=O)OCC)CCN1CC(=O)OCC (centres undefined),-2.45
8,Cc1nc(=S)[nH][nH]1,8.15
9,CNC(=O)OCc1nc(SSC(C)(C)C)n(C)c1COC(=O)NC,16.2
10,COc1cccc2c1C(=O)C1(O)CCCCC21 (centres undefined),-59.5
11,CC1(C)C(O)C(C)(C)C1O (centres undefined),11.2
12,CCNC1=C(Cl)C(=O)c2ccccc2C1=O,8.7
13,Cc1sc2ccnc(C)c2c1S(=O)(=O)O,15.2
14,COC(=O)c1ccc(/C=C(\c2ccc([N+](=O)[O-])o2)S(=O)(=O)c2ccc(NC(C)=O)cc2)o1,34.8
15,CC(=O)Nc1ccc(S(=O)(=O)Oc2noc3ccccc23)cc1,18.1
16,CC(C)(S(=O)(=O)Oc1ccccc1)S(=O)(=O)Oc1ccccc1,49.8
17,CC(=O)Nc1cc(C)c(C)cc1[N+](=O)[O-],-27.1
18,CCNC(=O)NC(=O)C(C)(C)Oc1ccc(Cl)cc1,12.4
19,C=C1CC[N+]2(CCCCCC)CCCC12 (centres undefined),25.4
20,COc1cc2c(cc1OC)C(C#N)(C(c1ccccc1)c1ccccc1)N(C(=O)c1ccccc1)C=C2 (centres undefined),-0.7
21,O=C(O)c1ccc2c(c1)CC1(C2)Cc2ccccc2C1=O (centres undefined),6.15
22,Cc1cnn(-c2ccccc2)[n+]1[O-],9.6
23,O=C(c1ccc(O)cc1)C1N=NCC1c1ccccc1 (centres undefined),56.8
24,CC1=CC(=O)C(CN(C)C)(CN(C)C)C(C)(C)C1,-1.65

# Assay: NCI Yeast Anticancer Drug Screen. Data for the mlh1 rad18 strain (AID 175)
# Conditions: S. cerevisiae mlh1 rad18 strain growth inhibition; at 50.0 µM; hits give high values
# Procedure, shortened: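 In this whole-cell yeast screen, a strain with altered DNA damage repair is challenged with compound, and its growth is measured against matched vehicle-treated controls.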
row,SMILES,growth inhibition
1,O=S(=O)(Oc1ccc(OS(=O)(=O)c2ccccc2)cc1)c1ccccc1,14.6%
2,Nc1cccc2c1C(=O)OC2=O,3.85%
3,CCC(C(=O)c1ccccc1)c1cccc2c1N(C(C)=O)CC2 (centres undefined),20.1%
4,COc1ccc(OC)c(NC(=O)c2ccc(Cl)c(Cl)c2)c1,0.85%
5,CCCCCCCCCCCCCCCCS(=O)(=O)N/N=c1\cc(-c2ccccc2Cl)c2ccccc2n1C,3.35%
6,C=CC1CC(NC(=O)OC)C(=O)O1 (centres undefined),-3.25%
7,CC1(C)C(CC(=O)O)CC1C(=O)O (centres undefined),-1.4%
8,Cc1cc(N)ccc1N=Nc1ccc(S(=O)(=O)CCOS(=O)(=O)O)cc1,-74.7%
9,Oc1ccc(C2SCc3nc4ccccc4n32)cc1 (centres undefined),-25.1%
10,C/C(N)=C\c1nc(=O)ccs1,13.3%
11,C#[N+]CCOP(=O)(OCC1OC(n2cc(C)c(=O)[nH]c2=O)CC1N=[N+]=[N-])O[C@H]1CC[C@@]2(C)C(=CC[C@H]3[C@@H]4CC[C@H](C(C)/C=C/C(CC)C(C)C)[C@@]4(C)CC[C@@H]32)C1 (some centres undefined),-19.1%
12,O=C(O)c1ccc(O)cc1,21.9%
13,O=C1c2cccc3c([N+](=O)[O-])ccc(c23)C(=O)N1CC1CCCO1 (centres undefined),73.5% (active)
14,COC(=O)C(C(C)C(C)[N+](=O)[O-])=P(c1ccccc1)(c1ccccc1)c1ccccc1 (centres undefined),10.8%
15,CC(=O)OC(C)C1CCCC1OC(C)=O (centres undefined),-22.5%
16,O=Cc1ccnc2c(Cl)cccc12,18%
17,CCOC(=O)c1ccc(NC(=S)NC(=O)c2cccc([N+](=O)[O-])c2)cc1,15.2%
18,CCN(CC)S(=O)(=O)Nc1c(C)n(C)n(-c2ccccc2)c1=O,14%
19,Cc1cc(S(=O)(=O)Nc2n[nH]c(Nc3ccccc3)n2)c(S)cc1Cl,19.6%
20,N#CC(C#N)=NNc1ccc2cn[nH]c2c1,-1.95%

row,SMILES,growth inhibition
1,COC(=O)C1CCC(/C(C#N)=C2/CCC(C(=O)OC)[N-]2)=N1.COC(=O)C1CCC(/C(C#N)=C2/CCC(C(=O)OC)[N-]2)=N1.[Cu+2] (centres undefined),11.2%
2,CCOC(=O)CN1C(=O)C(=O)N(c2ccc(OC)c3ccccc23)C1=O,-27.6%
3,CCOC(=O)COC(=O)C1C(C(N)=O)N(CC(=O)OCC)CCN1CC(=O)OCC (centres undefined),2.25%
4,Cc1nc(=S)[nH][nH]1,1%
5,CNC(=O)OCc1nc(SSC(C)(C)C)n(C)c1COC(=O)NC,-9.4%
6,COc1cccc2c1C(=O)C1(O)CCCCC21 (centres undefined),-25.7%
7,CC1(C)C(O)C(C)(C)C1O (centres undefined),10.2%
8,CCNC1=C(Cl)C(=O)c2ccccc2C1=O,14.9%
9,Cc1sc2ccnc(C)c2c1S(=O)(=O)O,-12.4%
10,COC(=O)c1ccc(/C=C(\c2ccc([N+](=O)[O-])o2)S(=O)(=O)c2ccc(NC(C)=O)cc2)o1,88.5% (active)
11,CC(=O)Nc1ccc(S(=O)(=O)Oc2noc3ccccc23)cc1,23.1%
12,CC(C)(S(=O)(=O)Oc1ccccc1)S(=O)(=O)Oc1ccccc1,16.6%
13,CC(=O)Nc1cc(C)c(C)cc1[N+](=O)[O-],-11.7%
14,CCNC(=O)NC(=O)C(C)(C)Oc1ccc(Cl)cc1,18.8%
15,C=C1CC[N+]2(CCCCCC)CCCC12 (centres undefined),21.6%
16,COc1cc2c(cc1OC)C(C#N)(C(c1ccccc1)c1ccccc1)N(C(=O)c1ccccc1)C=C2 (centres undefined),30.9%
17,O=C(O)c1ccc2c(c1)CC1(C2)Cc2ccccc2C1=O (centres undefined),-2.75%
18,Cc1cnn(-c2ccccc2)[n+]1[O-],6.4%
19,O=C(c1ccc(O)cc1)C1N=NCC1c1ccccc1 (centres undefined),13.8%
20,CC1=CC(=O)C(CN(C)C)(CN(C)C)C(C)(C)C1,13.1%
